Results from ChEMBL document CHEMBL1961873, “Compounds: GSK PKIS; Assays: Nanosyn kinase panel” (2012).

How the values were obtained:
[1] = biological target: Rho-associated protein kinase 1 (Homo sapiens) (UniProt Q13464); conditions: at 1 µM;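 note: reported values are mean percent inhibition of ROCK1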
[2] = biological target: Rho-associated protein kinase 2 (Homo sapiens) (UniProt O75116); conditions: at 0.1 µM
[3] = biological target: Rho-associated protein kinase 2 (Homo sapiens) (UniProt O75116); conditions: at 1 µM
[4] = biological target: Ribosomal protein S6 kinase alpha-1 (Homo sapiens) (UniProt Q15418); conditions: at 0.1 µM
Chain of Ribosomal protein S6 kinase alpha-1 (Homo sapiens) (Q15418 whole entry): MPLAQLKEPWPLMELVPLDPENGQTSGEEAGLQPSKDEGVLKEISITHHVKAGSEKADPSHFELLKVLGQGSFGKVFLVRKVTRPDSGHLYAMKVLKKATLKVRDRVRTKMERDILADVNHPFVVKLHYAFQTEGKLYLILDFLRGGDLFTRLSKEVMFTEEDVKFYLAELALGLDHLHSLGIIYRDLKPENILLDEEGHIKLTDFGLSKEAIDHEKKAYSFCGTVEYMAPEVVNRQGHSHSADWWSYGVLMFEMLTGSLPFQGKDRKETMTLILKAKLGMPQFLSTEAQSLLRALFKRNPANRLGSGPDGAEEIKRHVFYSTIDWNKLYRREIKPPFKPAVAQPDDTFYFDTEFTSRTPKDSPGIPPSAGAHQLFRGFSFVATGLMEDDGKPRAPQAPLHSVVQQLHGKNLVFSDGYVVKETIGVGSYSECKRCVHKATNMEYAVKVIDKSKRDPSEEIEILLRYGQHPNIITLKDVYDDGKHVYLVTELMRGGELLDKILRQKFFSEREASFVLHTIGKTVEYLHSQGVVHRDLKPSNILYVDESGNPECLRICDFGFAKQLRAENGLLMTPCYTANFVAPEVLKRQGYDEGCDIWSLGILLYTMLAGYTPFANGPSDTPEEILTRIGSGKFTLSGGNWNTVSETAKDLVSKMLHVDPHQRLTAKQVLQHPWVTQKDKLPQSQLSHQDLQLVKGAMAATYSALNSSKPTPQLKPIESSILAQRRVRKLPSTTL

[5] = biological target: Ribosomal protein S6 kinase alpha-1 (Homo sapiens) (UniProt Q15418); conditions: at 1 µM
[6] = biological target: Ribosomal protein S6 kinase alpha-3 (Homo sapiens) (UniProt P51812); conditions: at 0.1 µM
Chain of Ribosomal protein S6 kinase alpha-3 (Homo sapiens) (P51812 whole entry): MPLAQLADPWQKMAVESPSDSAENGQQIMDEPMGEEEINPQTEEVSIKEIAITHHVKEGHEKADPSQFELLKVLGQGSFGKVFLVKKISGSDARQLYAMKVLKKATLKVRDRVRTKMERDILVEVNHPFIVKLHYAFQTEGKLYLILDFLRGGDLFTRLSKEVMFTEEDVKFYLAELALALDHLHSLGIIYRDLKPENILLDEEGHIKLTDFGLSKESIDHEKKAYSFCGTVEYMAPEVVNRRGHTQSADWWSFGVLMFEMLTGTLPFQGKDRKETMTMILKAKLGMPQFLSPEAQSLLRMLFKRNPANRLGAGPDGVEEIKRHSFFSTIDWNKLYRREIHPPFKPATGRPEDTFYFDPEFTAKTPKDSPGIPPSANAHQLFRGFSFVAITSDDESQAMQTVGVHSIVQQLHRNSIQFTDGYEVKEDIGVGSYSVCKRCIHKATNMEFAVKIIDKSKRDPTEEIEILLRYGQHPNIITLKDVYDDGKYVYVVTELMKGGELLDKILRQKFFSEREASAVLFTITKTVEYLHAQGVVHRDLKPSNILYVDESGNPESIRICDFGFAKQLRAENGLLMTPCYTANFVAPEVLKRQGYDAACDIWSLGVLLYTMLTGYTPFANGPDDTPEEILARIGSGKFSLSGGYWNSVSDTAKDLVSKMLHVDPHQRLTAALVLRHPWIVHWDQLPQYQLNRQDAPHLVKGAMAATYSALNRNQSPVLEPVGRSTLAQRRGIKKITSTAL

[7] = biological target: Ribosomal protein S6 kinase alpha-3 (Homo sapiens) (UniProt P51812); conditions: at 1 µM
[8] = biological target: Ribosomal protein S6 kinase alpha-2 (Homo sapiens) (UniProt Q15349); conditions: at 0.1 µM
Chain of Ribosomal protein S6 kinase alpha-2 (Homo sapiens) (Q15349 whole entry): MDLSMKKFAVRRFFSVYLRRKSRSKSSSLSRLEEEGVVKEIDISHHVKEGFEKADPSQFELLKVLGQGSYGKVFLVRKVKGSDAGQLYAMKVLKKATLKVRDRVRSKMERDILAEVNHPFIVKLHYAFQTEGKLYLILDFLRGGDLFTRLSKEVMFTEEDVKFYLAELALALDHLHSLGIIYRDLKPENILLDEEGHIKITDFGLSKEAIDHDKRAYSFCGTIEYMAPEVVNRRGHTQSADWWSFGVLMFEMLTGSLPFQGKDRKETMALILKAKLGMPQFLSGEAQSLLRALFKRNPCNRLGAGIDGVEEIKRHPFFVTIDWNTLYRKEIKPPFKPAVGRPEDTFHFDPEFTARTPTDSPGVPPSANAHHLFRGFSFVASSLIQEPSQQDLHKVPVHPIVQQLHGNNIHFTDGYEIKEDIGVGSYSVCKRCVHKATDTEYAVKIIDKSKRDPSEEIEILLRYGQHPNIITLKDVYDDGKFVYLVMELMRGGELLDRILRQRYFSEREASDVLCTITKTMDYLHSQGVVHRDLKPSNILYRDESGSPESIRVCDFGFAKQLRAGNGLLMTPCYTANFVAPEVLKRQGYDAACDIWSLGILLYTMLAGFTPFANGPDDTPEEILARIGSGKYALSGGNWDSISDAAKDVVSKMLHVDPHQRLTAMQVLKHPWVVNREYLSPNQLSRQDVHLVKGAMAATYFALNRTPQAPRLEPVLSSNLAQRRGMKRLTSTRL

[9] = biological target: Ribosomal protein S6 kinase alpha-2 (Homo sapiens) (UniProt Q15349); conditions: at 1 µM
[10] = biological target: Ribosomal protein S6 kinase alpha-6 (Homo sapiens) (UniProt Q9UK32); conditions: at 0.1 µM
Chain of Ribosomal protein S6 kinase alpha-6 (Homo sapiens) (Q9UK32 whole entry): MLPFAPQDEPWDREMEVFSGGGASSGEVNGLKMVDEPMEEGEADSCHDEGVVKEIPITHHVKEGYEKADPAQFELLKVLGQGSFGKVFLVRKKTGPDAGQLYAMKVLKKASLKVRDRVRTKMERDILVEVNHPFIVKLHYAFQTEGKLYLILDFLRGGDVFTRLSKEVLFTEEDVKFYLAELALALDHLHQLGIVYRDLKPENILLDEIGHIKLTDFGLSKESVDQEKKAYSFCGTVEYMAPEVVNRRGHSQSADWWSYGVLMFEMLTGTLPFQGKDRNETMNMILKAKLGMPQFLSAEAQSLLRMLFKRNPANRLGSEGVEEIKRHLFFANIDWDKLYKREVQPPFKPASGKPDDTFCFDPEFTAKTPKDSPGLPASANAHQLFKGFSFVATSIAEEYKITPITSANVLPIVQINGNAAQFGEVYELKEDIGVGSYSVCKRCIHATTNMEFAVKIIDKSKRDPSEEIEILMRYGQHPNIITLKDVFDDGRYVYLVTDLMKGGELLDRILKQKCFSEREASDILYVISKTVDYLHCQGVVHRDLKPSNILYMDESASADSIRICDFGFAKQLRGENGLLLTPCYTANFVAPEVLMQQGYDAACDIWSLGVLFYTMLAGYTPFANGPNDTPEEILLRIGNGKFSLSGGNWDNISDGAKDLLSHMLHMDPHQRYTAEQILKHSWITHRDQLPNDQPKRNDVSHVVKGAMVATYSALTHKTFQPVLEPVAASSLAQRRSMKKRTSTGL

[11] = biological target: Ribosomal protein S6 kinase alpha-6 (Homo sapiens) (UniProt Q9UK32); conditions: at 1 µM
[12] = biological target: T1, Serine/threonine-protein kinase Sgk1 (Homo sapiens) (UniProt O00141); conditions: at 0.1 µM
T1 sequence (whole entry): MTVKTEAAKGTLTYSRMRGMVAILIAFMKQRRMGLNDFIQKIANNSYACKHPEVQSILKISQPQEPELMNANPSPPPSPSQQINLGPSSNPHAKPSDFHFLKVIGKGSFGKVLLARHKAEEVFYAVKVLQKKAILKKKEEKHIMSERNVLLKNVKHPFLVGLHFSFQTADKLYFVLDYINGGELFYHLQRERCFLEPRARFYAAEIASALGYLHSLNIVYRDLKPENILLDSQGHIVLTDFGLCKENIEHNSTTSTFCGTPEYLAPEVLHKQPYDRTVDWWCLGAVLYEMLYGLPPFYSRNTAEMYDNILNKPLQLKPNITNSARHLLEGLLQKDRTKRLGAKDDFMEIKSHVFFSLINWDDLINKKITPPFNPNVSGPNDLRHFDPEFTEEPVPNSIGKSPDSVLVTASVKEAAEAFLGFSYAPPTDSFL

[13] = biological target: T1, Serine/threonine-protein kinase Sgk1 (Homo sapiens); conditions: at 1 µM
[14] = biological target: T2, Serine/threonine-protein kinase Sgk2 (Homo sapiens) (UniProt Q9HBY8); conditions: at 0.1 µM
T2 sequence (whole entry): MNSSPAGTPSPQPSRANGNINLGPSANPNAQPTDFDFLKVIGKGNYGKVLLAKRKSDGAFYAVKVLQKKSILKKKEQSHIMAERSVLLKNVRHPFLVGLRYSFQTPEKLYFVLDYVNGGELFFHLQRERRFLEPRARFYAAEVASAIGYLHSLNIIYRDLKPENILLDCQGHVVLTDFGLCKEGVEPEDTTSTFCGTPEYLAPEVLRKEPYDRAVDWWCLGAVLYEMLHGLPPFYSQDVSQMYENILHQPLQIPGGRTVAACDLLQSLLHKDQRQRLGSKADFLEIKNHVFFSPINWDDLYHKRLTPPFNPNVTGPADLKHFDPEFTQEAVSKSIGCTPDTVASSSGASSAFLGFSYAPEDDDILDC

[15] = biological target: T2, Serine/threonine-protein kinase Sgk2 (Homo sapiens); conditions: at 1 µM
[16] = biological target: T3, Serine/threonine-protein kinase Sgk3 (Homo sapiens) (UniProt Q96BR1); conditions: at 0.1 µM
T3 sequence (whole entry): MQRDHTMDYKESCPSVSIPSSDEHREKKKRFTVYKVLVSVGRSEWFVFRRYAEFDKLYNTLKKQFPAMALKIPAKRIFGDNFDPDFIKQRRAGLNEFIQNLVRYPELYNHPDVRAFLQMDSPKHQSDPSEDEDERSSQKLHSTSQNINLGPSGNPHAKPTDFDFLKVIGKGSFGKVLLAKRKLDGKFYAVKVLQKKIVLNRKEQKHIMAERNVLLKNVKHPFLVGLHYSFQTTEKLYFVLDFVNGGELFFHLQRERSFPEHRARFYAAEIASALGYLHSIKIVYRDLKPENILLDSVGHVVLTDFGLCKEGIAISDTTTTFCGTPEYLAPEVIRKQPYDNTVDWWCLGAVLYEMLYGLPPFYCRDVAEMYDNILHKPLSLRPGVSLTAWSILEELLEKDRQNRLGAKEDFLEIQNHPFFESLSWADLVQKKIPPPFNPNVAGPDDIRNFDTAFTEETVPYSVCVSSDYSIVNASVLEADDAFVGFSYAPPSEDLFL

[17] = biological target: T3, Serine/threonine-protein kinase Sgk3 (Homo sapiens); conditions: at 1 µM
[18] = biological target: 5'-AMP-activated protein kinase catalytic subunit alpha-1 (Homo sapiens) (UniProt Q13131); conditions: at 0.1 µM
Chain of 5'-AMP-activated protein kinase catalytic subunit alpha-1 (Homo sapiens) (Q13131 whole entry, looked up): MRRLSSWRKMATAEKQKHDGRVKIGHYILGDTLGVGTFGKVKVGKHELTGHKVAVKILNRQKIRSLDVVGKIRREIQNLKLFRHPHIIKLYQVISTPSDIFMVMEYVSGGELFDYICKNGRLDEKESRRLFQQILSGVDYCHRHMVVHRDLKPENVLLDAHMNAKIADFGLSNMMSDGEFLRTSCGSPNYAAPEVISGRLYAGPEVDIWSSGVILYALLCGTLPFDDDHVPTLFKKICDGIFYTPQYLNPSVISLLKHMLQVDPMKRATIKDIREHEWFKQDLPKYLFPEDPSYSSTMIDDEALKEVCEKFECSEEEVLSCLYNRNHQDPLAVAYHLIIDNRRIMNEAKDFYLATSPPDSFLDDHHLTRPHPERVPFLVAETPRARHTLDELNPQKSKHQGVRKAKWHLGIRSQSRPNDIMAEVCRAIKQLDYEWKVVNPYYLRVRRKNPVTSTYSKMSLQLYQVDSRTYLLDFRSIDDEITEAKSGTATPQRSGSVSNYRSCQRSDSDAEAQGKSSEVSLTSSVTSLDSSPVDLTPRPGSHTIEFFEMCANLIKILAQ

[19] = biological target: 5'-AMP-activated protein kinase catalytic subunit alpha-1 (Homo sapiens) (UniProt Q13131); conditions: at 1 µM
[20] = biological target: 5'-AMP-activated protein kinase catalytic subunit alpha-2 (Homo sapiens) (UniProt P54646); conditions: at 0.1 µM;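 note: mean inhibition measured on the AMPK complex of alpha2, beta1 and gamma1 subunits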

Chain of Rho-associated protein kinase 2 (Homo sapiens) (O75116 whole entry, looked up): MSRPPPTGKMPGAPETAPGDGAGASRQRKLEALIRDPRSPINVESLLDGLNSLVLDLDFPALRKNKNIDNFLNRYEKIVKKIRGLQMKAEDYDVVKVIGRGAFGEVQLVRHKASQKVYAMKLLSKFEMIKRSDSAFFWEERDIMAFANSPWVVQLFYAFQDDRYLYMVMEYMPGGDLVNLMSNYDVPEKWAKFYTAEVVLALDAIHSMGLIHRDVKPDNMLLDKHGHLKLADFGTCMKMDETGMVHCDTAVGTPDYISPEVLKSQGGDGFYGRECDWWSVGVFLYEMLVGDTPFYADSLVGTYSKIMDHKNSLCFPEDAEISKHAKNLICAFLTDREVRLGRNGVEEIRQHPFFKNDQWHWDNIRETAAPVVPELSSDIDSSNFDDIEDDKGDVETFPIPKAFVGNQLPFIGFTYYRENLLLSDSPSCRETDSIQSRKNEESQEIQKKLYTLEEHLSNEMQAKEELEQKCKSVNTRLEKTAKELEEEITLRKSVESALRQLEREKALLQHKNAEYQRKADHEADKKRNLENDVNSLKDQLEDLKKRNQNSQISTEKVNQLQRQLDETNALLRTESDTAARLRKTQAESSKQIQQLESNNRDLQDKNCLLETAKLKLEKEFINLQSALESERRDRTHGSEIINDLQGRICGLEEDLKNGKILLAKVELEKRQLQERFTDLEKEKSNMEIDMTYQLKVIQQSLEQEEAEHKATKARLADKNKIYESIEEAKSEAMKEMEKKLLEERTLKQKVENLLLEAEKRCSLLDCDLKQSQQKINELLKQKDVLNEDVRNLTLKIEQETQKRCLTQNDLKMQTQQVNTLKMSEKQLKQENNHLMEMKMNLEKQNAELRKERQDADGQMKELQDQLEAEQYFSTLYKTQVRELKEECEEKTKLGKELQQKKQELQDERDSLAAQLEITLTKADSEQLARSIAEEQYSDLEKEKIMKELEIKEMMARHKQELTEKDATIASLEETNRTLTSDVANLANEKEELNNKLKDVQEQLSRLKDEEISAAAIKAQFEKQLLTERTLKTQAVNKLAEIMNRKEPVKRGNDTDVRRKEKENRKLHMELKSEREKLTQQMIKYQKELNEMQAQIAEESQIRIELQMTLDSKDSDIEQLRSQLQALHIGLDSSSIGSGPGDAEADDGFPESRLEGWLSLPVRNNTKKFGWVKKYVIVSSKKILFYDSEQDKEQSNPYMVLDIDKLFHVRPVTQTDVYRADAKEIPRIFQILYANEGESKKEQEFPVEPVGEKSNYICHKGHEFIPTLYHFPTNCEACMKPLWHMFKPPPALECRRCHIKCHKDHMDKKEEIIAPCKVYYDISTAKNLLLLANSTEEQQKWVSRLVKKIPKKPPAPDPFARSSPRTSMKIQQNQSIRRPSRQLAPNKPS

Row | Compound | inhibition [1] [%] | inhibition [2] [%] | inhibition [3] [%] | inhibition [4] [%] | inhibition [5] [%] | inhibition [6] [%] | inhibition [7] [%] | inhibition [8] [%] | inhibition [9] [%] | inhibition [10] [%] | inhibition [11] [%] | inhibition [12] [%] | inhibition [13] [%] | inhibition [14] [%] | inhibition [15] [%] | inhibition [16] [%] | inhibition [17] [%] | inhibition [18] [%] | inhibition [19] [%] | inhibition [20] [%]
1 | Fc1ccc(-c2nc3n(c2-c2ccncc2)CCS3)cc1 | 4.54 | 2.98 | 5.06 | 3.03 | 2.88 | 1.5 | 1.71 | 3.31 | 4.36 | 2.72 | 3.9 | 3.17 | 4.66 | 2.05 | 4.96 | 1.96 | 2.6 | 2.91 | 2.64 | 4.5
2 | O=C(Nc1n[nH]c2nc(-c3ccc(O)cc3)c(Br)cc12)C1CC1 | 1.33 | 4.18 | 6.43 | 7.28 | 33 | 10.3 | 44.8 | 22.4 | 70.6 | 16.4 | 59.7 | 3.83 | 12.1 | 6.54 | 24.8 | 5.88 | 16.7 | 5.78 | 20.1 | 4.36
3 | CS(=O)(=O)CCNCc1cc(-c2cc3c(Nc4ccc(OCc5cccc(F)c5)c(Cl)c4)ncnc3s2)cs1 | 4.5 | 3.92 | 5.77 | -0.03 | 1.94 | 1.24 | 1.57 | 3.28 | 2.95 | 0.77 | 2.5 | 2.39 | 1.38 | 5.74 | 2.6 | 3.92 | 6.65 | 2.39 | 3.88 | 5.96
4 | C[C@@H](Oc1cc(-n2cnc3ccc(OCC4CCN(C)CC4)cc32)sc1C(N)=O)c1ccccc1Cl | 7.23 | 3.44 | 9.54 | 3.39 | 16.8 | 4.17 | 22.5 | 5.72 | 22.4 | 8.06 | 42.4 | 2.62 | 4.04 | 4.94 | 3.37 | 2.38 | 3.66 | 6.05 | 24.5 | 8.96
5 | O=C(Nc1n[nH]c2cc(-c3cc(F)ccc3F)ccc12)C1CC1 | 2.49 | 1.39 | 2.28 | 0.64 | 0.86 | 0.31 | 1.63 | 1.04 | 3.43 | -0.13 | 2.43 | 2.46 | 1.25 | 0.34 | 0.08 | 2.01 | 0.16 | 2.72 | 2.32 | 3.84
6 | NS(=O)(=O)c1ccc(N/N=C2\C(=O)Nc3ccc(-c4cnco4)cc32)cc1 | 37.6 | 16.3 | 58.3 | -0.32 | 3.8 | -1 | 2.65 | 1.5 | 7.28 | 0.03 | 5.02 | 1.68 | 10.2 | 1.11 | 3.35 | 1.34 | 5.76 | 3.38 | 15.9 | 5.38
7 | Fc1ccc(-c2ncn(C3CCNCC3)c2-c2ccnc(Oc3ccc(Oc4ccccc4)cc3)n2)cc1 | 1.68 | 2.53 | 3.69 | 3.01 | 2.7 | 1.73 | 2.37 | 3.61 | 3.8 | 2.38 | 3.14 | 1.53 | 2.46 | 3.23 | 3.39 | 4.76 | 2.42 | 2.46 | 4.03 | 8.18
8 | COc1cc(Nc2ncc(-c3ccccc3)o2)cc(OC)c1OC | 1.85 | -0.74 | 3.74 | 0.23 | 3.07 | 0.02 | 2.83 | 0.65 | 6.88 | 0.47 | 6.6 | 1.24 | 5.44 | 3.15 | 1.18 | 0.24 | 0.29 | 0.26 | 9.16 | 5
9 | Fc1ccc(-c2ncn(CCCN3CCOCC3)c2-c2ccncc2)cc1 | -0.82 | 0.06 | -4.4 | -1.49 | -3.25 | 0.33 | -0.73 | 0.61 | -0.22 | 0.43 | -0.21 | -0.45 | 0.64 | 1.89 | -4.02 | -1.19 | -1.33 | 0.37 | -1.12 | 0.28
10 | CN(c1ccc(NC(=O)Nc2c(Cl)cccc2Cl)cc1)c1ccnc(Nc2cccc(CS(C)(=O)=O)c2)n1 | 2.01 | 3.46 | 9.15 | 2.34 | 4.66 | 2.08 | 3.81 | -2.19 | 1.78 | 0.45 | 1.06 | 1.73 | 7.64 | 5.92 | 22.8 | 3.73 | 4.02 | 2.22 | 3.05 | -0.21
11 | Cc1ccc(C(=O)NC2CCC2)cc1-c1ccc(C(=O)NCC2CC2)cc1 | 1.32 | 1.03 | -0.46 | 1.52 | 1.45 | 0.97 | 1.47 | 1.58 | 2.68 | 1.63 | 1.08 | 2.17 | 2.8 | 0.49 | -2.52 | 0.54 | 1.57 | 1.41 | 1.46 | 1.35
